Measured values from PubChem BioAssay (Tox21).
Activity calls are given as the source filed them. Calls come from the whole dose curve; as a rule, active = well fitted curve in the direction sought with a large enough effect in the repeat runs; inconclusive = weak or mixed curves; inactive = flat fitted curve, though single readings scatter. Non-standard residues stand in square brackets, D forms with d. Residues, ends and D or L forms follow the SMILES beside them. Orn = NCCC[C@H](N)C(=O)O

Experiment: qHTS assay to test for compound auto fluorescence at 460 nm (blue) in HEK293 cell free culture (AID 720681)
Details: cell-free medium, autofluorescence 405/460 nm (blue); series mostly up to 46 µM; fluorescence, % of fluorescent control: at the top concentration
From the text: U.S. Tox21 Program National Center for Advancing Translational Sciences [NCATS] NIH Chemical Genomics Center [NCGC] U.S. Environmental Protection Agency [EPA] National Institutes of Environmental Health Sciences [NIEHS] National Toxicology Program [NTP] U.S. Food and Drug Administration [FDA] Tox21 Assay Overview: Compound auto fluorescence often interferes with screening of the compound library against various biological targets and signaling pathways. Some of these compounds may have fluorophoric properties. Such properties may interfere with the assay outputs resulting in false positives and/or negatives. To decrease such complications and ensure the compound activities are relevant in terms of biological response, the Tox21 10K compound library was screened for auto fluorescence. From the fluorophores used as reporter signals in our screening assays, the auto fluorescence equivalencies of compounds against three fluorophores have been evaluated: Triamterene, Fluorescein and Rose Bengal sodium for blue, green and red fluorescence, respectively. The fluorescence intensities were measured using Excitation/Emission wavelengths at 405/460nm, 485/535nm and 540/590nm for blue, green and red labels, respectively. This assay includes the blue fluorescence data.
Tox21 Assay Protocol Summary: 5 uL of culture medium (DMEM containing 10% FBS) per well was dispensed into black wall/clear bottom 1536-well plates using a Multidrop Combi Dispenser (ThermoFisher Scientific, Waltham, MA). After 23 nL compound or DMSO vehicle was transferred into assay plate by a pintool work station (Kalypsys, San Diego, CA), fluorescence intensities in the assay plates were measured by an Envision (PerkinElmer, Shelton, CT) plate reader using three labels for measuring blue, green and red fluorescence at […] 460, 535 and 590nm respectively.
% is set by controls: 0 for no effect and ±100 for the full control effect.

Compound	Potency	fluorescence, % of fluorescent control
CC[C@H]1OC(=O)[C@H](C)C(=O)[C@H](C)[C@@H](O[C@@H]2O[C@H](C)C[C@H](N(C)C)[C@H]2O)[C@](C)(OC)C[C@@H](C)C(=O)[C@H](C)[C@H]2N(CCCCn3cnc(-c4cccnc4)c3)C(=O)O[C@]12C	inactive	–
CC/C(=C(/CC)c1ccc(OP(=O)(O)O)cc1)c1ccc(OP(=O)(O)O)cc1	–	-0.0146% (inactive)
NC(N)=NCC1COC2(CCCCC2)O1 (stereo not given)	–	0.0983% [at 18.6 µM] (inactive)
CSCCC(N)C(=O)O (stereo not given)	–	-0.0508% (inactive)
CCCCCCCCCCCCCCCCC(C(=O)O)C(O)(CC(=O)O)C(=O)O (stereo not given)	–	0.0127% (inactive)
CC(C)C[C@@H]1NC(=O)[C@H](CCCN)NC(=O)[C@H](C(C)C)NC(=O)[C@@H]2CCCN2C(=O)[C@@H](Cc2ccccc2)NC(=O)[C@H](CC(C)C)NC(=O)[C@H](CCCN)NC(=O)[C@H](C(C)C)NC(=O)[C@@H]2CCCN2C(=O)[C@@H](Cc2ccccc2)NC1=O (cyclo(V[Orn]L[dF]PV[Orn]L[dF]P))	–	-0.0254% (inactive)
O=C(Cn1cnnn1)N[C@@H]1C(=O)N2C(C(=O)O)=C(CSc3nncs3)CS[C@H]12	inactive	–
CCCn1c(=O)[nH]c(=O)c2[nH]cnc21	–	-0.0589% (inactive)
CC(C)(C)c1ccc2c(S(=O)(=O)O)c(C(C)(C)C)ccc2c1	inactive	–
NCCO/C=C/[C@H](N)C(=O)O	–	-0.0798% (inactive)
CN(C[C@@H](CC[N+]12CCC(C3CCCCC3)(CC1)CC2)c1ccc(Cl)c(Cl)c1)C(=O)c1cc(C(F)(F)F)cc(C(F)(F)F)c1	–	-0.148% [at 91.3 µM] (inactive)
CC(C)CCC[C@@H](C)[C@H]1CC[C@H]2[C@@H]3CC=C4C[C@@H](O)CC[C@]4(C)[C@H]3CC[C@]12C	–	-0.056% (inactive)
CCOc1ccc([N+](=O)[O-])cc1	–	0.0527% [at 95.7 µM] (inactive)
CCCCCCCCOC(=O)c1cc(O)c(O)c(O)c1	–	0.0212% [at 91.3 µM] (inactive)
O=C1c2ccccc2CN2C(=O)c3ccccc3CN12	–	-0.179% (inactive)
O=C1OC(O)C(C(Cl)Cl)=C1Cl (stereo not given)	–	0.22% [at 95.7 µM] (inactive)
CC1=C(/C=C/C(C)=C/C=C/C(C)=C/C=C/C=C(C)/C=C/C=C(C)/C=C/C2=C(C)CCCC2(C)C)C(C)(C)CCC1	–	-0.123% (inactive)
CCCCCCOC(=O)c1cccnc1	–	-0.0854% (inactive)
CC[C@H]1OC(=O)C[C@@H](O)[C@H](C)[C@@H](O[C@@H]2O[C@H](C)[C@@H](O)[C@H](N(C)C)[C@H]2O)[C@@H](CCN2C[C@H](C)C[C@H](C)C2)C[C@@H](C)C(=O)/C=C/C(C)=C/[C@@H]1CO[C@@H]1O[C@H](C)[C@@H](O)[C@@H](OC)[C@H]1OC	–	-0.106% (inactive)
O=C(O)c1cc2cc(Cc3cccnc3)ccc2o1	–	0.105% (inactive)

Compound	Potency	fluorescence, % of fluorescent control
CCCCCCCCCC[N+](C)(CCCCCCCCCC)CCC[Si](OC)(OC)OC	–	-0.203% [at 91.3 µM] (inactive)
C=CC[N@@+]12CC[C@@]34c5ccccc5N5/C=C6/[C@H]7C[C@H]8[C@@]9(CC[N@@+]8(CC=C)C/C7=C/CO)c7ccccc7N(/C=C(/[C@@H](C[C@@H]31)/C(=C\CO)C2)[C@H]54)[C@@H]69	–	0.174% [at 18.6 µM] (inactive)
Oc1ccc(Cl)c2c1CCC2	–	0.0257% (inactive)
CC(C)[N+]1(C)[C@@H]2CC[C@H]1CC(OC(=O)C(CO)c1ccccc1)C2 (stereo not given in full)	inactive	–
Nc1nc(/C(=C/CC(=O)O)C(=O)N[C@@H]2C(=O)N3C(C(=O)O)=CCS[C@H]23)cs1	–	0.404% (inactive)
C=CC[N+]1([C@H]2C[C@H]3[C@@H]4CC[C@H]5C[C@H](O)[C@@H](N6CCOCC6)C[C@]5(C)[C@H]4CC[C@]3(C)[C@H]2OC(C)=O)CCCC1	–	0.0011% (inactive)
c1ccc(-n2cnnn2)cc1	–	0.0204% (inactive)
CC12CCC(C[N+](C)(CCC[N+](C)(C)C)C1)C2(C)C (stereo not given)	–	0.0056% (inactive)
N[C@@H](Cc1ccc(O)c(O)c1)C(=O)O	–	0.962% (inactive)
OCC1(CO)COC(C(Cl)(Cl)Cl)OC1	–	0.0078% (inactive)
CCN(CC)C(=O)c1cccnc1	–	-0.0392% (inactive)
C=CCc1cc(S(=O)(=O)c2ccc(O)c(CC=C)c2)ccc1O	–	-0.125% [at 91.3 µM] (inactive)
NCCCC[C@H](NC(=O)[C@@H]1CCCN1C(=O)[C@@H]1CSSC[C@H](N)C(=O)N[C@@H](Cc2ccc(O)cc2)C(=O)N[C@@H](Cc2ccccc2)C(=O)N[C@@H](CCC(N)=O)C(=O)N[C@@H](CC(N)=O)C(=O)N1)C(=O)NCC(N)=O	inactive	–
O=C(O)c1cc(=O)c2c3nc4ccccc4oc-3cc(=O)c2[nH]1	–	2.43% (inactive)
CC1(C)S[C@@H]2[C@H](N3C(=O)C(c4ccccc4)NC3(C)C)C(=O)N2[C@H]1C(=O)O (stereo not given in full)	–	1.75% (inactive)
CCCC(CCC)C(=O)OC1C[C@H]2CC[C@@H](C1)[N+]2(C)C (stereo not given in full)	inactive	–
CCCCCCCCCC(=O)NO	inactive	–
CCOc1ccc(S(=O)(=O)O)c2cccnc12	–	-0.0063% (inactive)
C[N+]1(CCCCC[N+]2(C)CCCC2)CCCC1	–	-0.0854% (inactive)
CC1CCCCN1CCCOC(=O)c1ccccc1 (stereo not given)	–	-0.146% (inactive)
